From PubChem BioAssay (EPA / NIEHS)
Calls of active or inactive are those of the source. Rule for the calls: active = hit-call score of the fitted dose curve at least 0.9, where 1 is the maximum; inactive = score below 0.9.

test: APR_HepG2_MitoMembPot_1hr: Apredica 1-hour HepG2 Assay for Mitochondrial Membrane Potential (AID 2282675); conditions: imaging, actives raise or lower the signal
Procedure: APR_HepG2_1hr is a cell-based, multiplexed-readout assay that uses HepG2, a human liver cell line, with measurements taken at 1 hour after chemical dosing in a 384-well plate.APR_HepG2_MitoMembPot_1hr is one of 10 assay component(s) measured or calculated from the APR_HepG2_1hr assay. It is designed to make measurements of dye binding, a form of membrane potential reporter, as detected with fluorescence intensity signals by HCS Fluorescent Imaging technology.Data from the assay component APR_HepG2_MitoMembPot_1hr was analyzed into 1 assay endpoint. This assay endpoint, APR_HepG2_MitoMembPot_1hr, was analyzed with bidirectional fitting relative to DMSO as the negative control and baseline of activity. Using a type of membrane potential reporter, gain or loss-of-signal activity can be used to understand changes in the signaling. Furthermore, this assay endpoint can be referred to as a primary readout, because this assay has produced multiple assay endpoints where this one serves a signaling function. To generalize the intended target to other relatable targets, this assay endpoint is annotated to the cell morphology intended target family, where the subfamily is organelle conformation.
Cells were treated with dimethyl sulfoxide (DMSO) as a solvent control at a final concentration of 0.5% v/v or with compounds in DMSO with a resulting final DMSO concentration of 0.5% v/v. Compound treatment was done at concentrations of 0.39, 0.78, 1.56, 3.12, 6.24, 12.5, 25, 50, 100, and 200 uM in duplicate on each plate. Cells were treated with compounds for 1, 24, or 72 hr. Carbonyl […] m-chloro-phenylhydrazone (CCCP) and taxol were used as positive controls for mitochondrial function and cytoskeletal stability, respectively; DMSO served as the negative control for this experiment. Cells were fixed by the direct addition of 50 uL formaldehyde in Hank's Balanced Salt Solution (HBSS) to a final concentration of 3.7%. After incubation in the fixation medium for 30 min at room temperature (293-298 K), cells were rinsed twice with HBSS and treated with cell permeabilization buffer (16 uL of 0.5% Triton X-100) for 10 min at room temperature (293-298 K) before labeling. For mitochondrial membrane potential and mitochondrial measurements, pre-fixed cells were incubated with 50 uL of MitoTracker Red CMXRos (Invitrogen) at a concentration of 250 nM for 30 min before fixation. In the remaining cases, post-fixed cells were labeled by incubation with a multiplexed mixture of primary antibodies in HBSS for 60 min at room temperature (293-298 K) to detect immunoreactivity of c-Jun (1:500), phospho-histone H3 (1:100), phospho-histone H2A.x (1:200), p53 (1:400), alpha-tubulin (1:200) and Hoechst 33342 (2 ug/mL). Cells were labeled for multiplexed imaging on two separate plates: a) Hoechst 33342, MitoTracker Red, phospho-histone H3, and alpha-tubulin, and b) Hoechst 33342, phospho-histone H2A.x, and c-Jun. A final rinse with HBSS (50 uL) was performed before analysis. The primary and secondary antibodies for the proteins were phospho-histone H3 (rabbit anti-phospho-histone H3 and FITC-donkey anti-rabbit IgG), phospho-histone H2A.x (mouse anti-phospho-histone H2A.x and FITC-donkey anti-mouse IgG), c-Jun (rabbit anti-phospho-c-Jun and Cy3-donkey anti-rabbit IgG), p53 (sheep anti-p53 and Cy5-donkey anti-sheep IgG), alpha-tubulin (mouse anti-alpha-tubulin and Cy5-donkey anti-mouse IgG). These antibodies are available as the CellCiphr HepG2 assay kit (Millipore).Digital images of each well were captured using a Cellomics ArrayScan VTI (Thermo Scientific Cellomics) (0.8 NA objective, 0.63x optical coupler, and XF-93 filter set) at 20x magnification. The images were acquired using the autofocus feature of the ArrayScan instrument, which entails the following steps. First, the camera focuses on channel 1 (Hoechst 33342), where nuclei are identified. Second, a Z offset of 1 um is used for capturing mitochondria (MitoTracker Red). […]

SMILES	outcome	AC50
OB(O)O	inactive	–
CCN(CC)C(=O)c1cccc(C)c1	inactive	–
c1ccc2[nH]c(-c3cscn3)nc2c1	inactive	–
CCCCC(CC)CN1C(=O)C2C3C=CC(C3)C2C1=O (stereo not given)	inactive	–
CCOC(=O)C(C)Oc1ccc(Oc2cnc3cc(Cl)ccc3n2)cc1 (stereo not given)	inactive	–
COC(=O)c1ccccc1C(=O)O	inactive	–
CCC(C)OC(=O)N1CCCCC1CCO (stereo not given)	inactive	–
O=C(O)C1(C(=O)Nc2ccc(Cl)cc2Cl)CC1	inactive	–
CSC(=O)c1cccc2nnsc12	inactive	–
CCN(Cc1c(F)cccc1Cl)c1c([N+](=O)[O-])cc(C(F)(F)F)cc1[N+](=O)[O-]	inactive	–
CCCCC(CC)COC(=O)c1ccccc1C(=O)O (stereo not given)	inactive	–
CCOC(=O)[C@H](C)Oc1ccc(Oc2nc3ccc(Cl)cc3o2)cc1	inactive	–
CCC(O)=C1C(=O)CC(C(=O)O)CC1=O (stereo not given)	inactive	–
CCCCCOC(=O)COc1cc(N2C(=O)C3=C(CCCC3)C2=O)c(F)cc1Cl	inactive	–
COc1c(Cl)ccc(Cl)c1C(=O)O	inactive	–
COC(=O)CSc1cc(N=c2sc(=O)n3n2CCCC3)c(F)cc1Cl	inactive	–
Oc1ccc(C(c2ccc(O)cc2)C(Cl)(Cl)Cl)cc1	–	87 µM (active)
COC(=O)c1ccc(I)cc1S(=O)(=O)NC(=O)Nc1nc(C)nc(OC)n1	inactive	–
CCCOC(=O)c1ccc(C(=O)OCCC)nc1	inactive	–
N#CSCSc1nc2ccccc2s1	inactive	–

SMILES	outcome	AC50
C=CCOC(Cn1ccnc1)c1ccc(Cl)cc1Cl (stereo not given)	inactive	–
CCOC(=O)COc1cc(-n2ncc(C(F)(F)F)c(C)c2=O)c(F)cc1Cl	inactive	–
CC1(C)C(C=C(Cl)Cl)C1C(=O)OCc1cccc(Oc2ccccc2)c1 (stereo not given)	inactive	–
CCCCOC(=O)C(C)Oc1ccc(Oc2ccc(C(F)(F)F)cn2)cc1 (stereo not given)	inactive	–
CCOC(=O)NCCOc1ccc(Oc2ccccc2)cc1	inactive	–
CCSC(=O)N(CC(C)C)CC(C)C	inactive	–
O=C(Nc1ccc([N+](=O)[O-])cc1Cl)c1cc(Cl)ccc1O	–	1.94 µM (active)
CCCCCCC(C)OC(=O)COc1nc(F)c(Cl)c(N)c1Cl (stereo not given)	inactive	–
COc1nc(C)nc(NC(=O)NS(=O)(=O)c2ccccc2OCCCl)n1	inactive	–
C#CCOC(=O)[C@@H](C)Oc1ccc(Oc2ncc(Cl)cc2F)cc1	inactive	–
COC(=O)c1ccc(CNS(C)(=O)=O)cc1S(=O)(=O)NC(=O)Nc1nc(OC)cc(OC)n1	inactive	–
S=C([S-])NCCNC(=S)[S-].[Mn+2]	inactive	–
S=C(S)NCCNC(=S)S.[Mn+2].[S-]C([S-])=NCCN=C([S-])[S-].[Zn+2]	inactive	–
CCOC(=O)C(C)Oc1ccc(Oc2nc3ccc(Cl)cc3o2)cc1 (stereo not given)	inactive	–
CC(C)(c1ccc(O)cc1)c1ccc(O)cc1	inactive	–
CN(C)C(=O)Nc1ccc(Cl)c(Cl)c1	inactive	–
CCNc1nc(N)nc(Cl)n1	inactive	–
CCCN(CCC)c1c([N+](=O)[O-])cc(C(F)(F)F)c(N)c1[N+](=O)[O-]	inactive	–
CC(C)(C)[C@@H](O)[C@@H](Cc1ccc(Cl)cc1)n1cncn1	inactive	–
c1ccc(Nc2ccccc2)cc1	inactive	–
